The campaign covered roughly 5,600 compounds. About 4,100 (73%) were called active. Another 4% or so got no clear call; they are omitted.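 How the source made its calls: active means mean replicate inhibition above about 95% and at least 55% of replicates individually reaching it (limit read from the data); inconclusive means only one of the two criteria is met; inactive means neither criterion is met.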 So high a share suggests a set chosen from earlier hits. These entries were drawn from the full list.

61 compounds from PubChem BioAssay AID651739 (Broad Institute, 2012) can be followed below.

This assay in a line: blockers of Trypanosoma cruzi growth in host cells – cell-based, NIH3T3 host, beta-gal parasite, luminescence, cherry-pick, confirmation (AID 651739). Conditions: T. cruzi beta-gal in NIH3T3, GalScreen luminescence, 90 h; at 8.35 µM; active compounds read high.
Consider `C[C@@H]1CN([C@H](C)CO)C(=O)c2cc(C#Cc3ccccn3)cnc2O[C@H]1CN(C)Cc1ccccc1`, for which the inhibition is 102% (active).

For the compound `O=C(Cc1ccccc1)N1CC[C@H]2[C@H](CO)Nc3ccc(-c4ccccc4F)cc3[C@H]21`, the inhibition was 103% (active).

Regarding `O=C(CN1CCOCC1)N1CCCCN2[C@@H](CO)[C@H](c3ccc(-c4ccccc4)cc3)[C@@H]2C1`, the inhibition is 81.6% (inactive).

`Cc1ccc(S(=O)(=O)N(C)C[C@@H]2OCCCC[C@@H](C)Oc3ccc(NS(=O)(=O)c4ccc(F)cc4)cc3C(=O)N([C@H](C)CO)C[C@H]2C)cc1`: the inhibition is 97.7% (active).

Take `O=C(C1CCCC1)N1CCCCN2[C@@H](CO)[C@H](c3ccc(-c4cccc(F)c4)cc3)[C@@H]2C1`: the inhibition is 112% (active).

As for `C[C@@H]1CN([C@@H](C)CO)C(=O)c2cc(NC(=O)Nc3cccc4ccccc34)ccc2O[C@@H](C)CCCCO[C@H]1CN(C)Cc1ccccc1`, the inhibition is 107% (active).

For the compound `COc1cccc(C#Cc2ccc([C@@H]3[C@H](C#N)N[C@H]3CO)cc2)c1`, the inhibition is 101% (active).

Consider `C[C@@H]1CN([C@@H](C)CO)S(=O)(=O)c2ccc(/C=C/c3ccccc3)cc2O[C@H]1CN(C)Cc1ccccc1`, for which the inhibition was 98.5% (active).

Regarding `C[C@@H]1CN([C@H](C)CO)C(=O)c2cccc(NC(=O)c3cnccn3)c2O[C@@H]1CN(C)Cc1ccc(C(=O)Nc2ccccc2N)cc1`, the inhibition is 92.4% (inactive).

On to `C[C@H](CO)N1C[C@H](C)[C@@H](CN(C)S(=O)(=O)c2ccccc2F)Oc2ncc(C#Cc3ccccc3F)cc2C1=O`, for which the inhibition is 106% (active).

Take `O=C(C1CCC1)N1CCCCN2[C@H](CO)[C@H](c3ccc(-c4ccncc4)cc3)[C@@H]2C1`: the inhibition was 103% (active).

`COc1ccc(S(=O)(=O)Nc2ccc3c(c2)C(=O)N([C@@H](C)CO)C[C@H](C)[C@@H](CN(C)Cc2ccc(C(F)(F)F)cc2)O3)cc1`: the inhibition is 88.7% (inactive).

As for `C[C@H]1CCCCO[C@H](CN(C)Cc2ccccc2)[C@@H](C)CN([C@@H](C)CO)C(=O)c2cc(NC(=O)c3ccccc3)ccc2O1`, the inhibition is 113% (active).

With `C[C@@H]1CN([C@@H](C)CO)C(=O)c2cc(NC(=O)Nc3cccc4ccccc34)ccc2O[C@H]1CN(C)Cc1ccc(Oc2ccccc2)cc1`, the inhibition is 103% (active).

With `N#Cc1cccc(-c2ccc([C@H]3[C@H](CO)N4CCCCN(C(=O)Nc5cccc(F)c5)C[C@@H]34)cc2)c1`, the inhibition is 94.2% (inactive).

For the compound `CC(C)C#Cc1ccc2c(c1)O[C@H](CN(C)Cc1ccccc1)[C@H](C)CN([C@@H](C)CO)S2(=O)=O`, the inhibition was 105% (active).

`C[C@H]1CN([C@@H](C)CO)S(=O)(=O)c2ccc(C3=CCCC3)cc2O[C@@H]1CN(C)Cc1ccccc1`: the inhibition was 96.5% (active).

With `C[C@@H]1CN([C@H](C)CO)S(=O)(=O)c2ccc(-c3cccc(C#N)c3)cc2O[C@@H]1CN(C)C(=O)Nc1ccccc1F`, the inhibition was 86.6% (inactive).

With `C[C@@H]1CCCCO[C@H](CN(C)S(=O)(=O)c2cccs2)[C@H](C)CN([C@H](C)CO)C(=O)c2cc(NS(=O)(=O)c3ccc(F)cc3)ccc2O1`, the inhibition was 109% (active).

In the case of `C[C@@H]1CN([C@H](C)CO)C(=O)c2cc(-c3cncnc3)cnc2O[C@H]1CN(C)C(=O)Nc1ccc2c(c1)OCO2`, the inhibition is -15.5% (inactive).

Turning to `C[C@H](CO)N1C[C@H](C)[C@H](CN(C)C(=O)Nc2ccc(C(F)(F)F)cc2)OCCCC[C@H](C)Oc2ccc(NC(=O)C3CCCCC3)cc2C1=O`, the inhibition was 109% (active).

For `C[C@@H]1CN([C@@H](C)CO)C(=O)Cc2cc(NC(=O)C3CCCCC3)ccc2O[C@@H]1CN(C)Cc1ccc(C(=O)Nc2ccccc2N)cc1`, the inhibition was 103% (active).

As for `COc1ccccc1NC(=O)N1CCCCN2[C@H](C1)[C@H](c1ccc(-c3ccccc3)cc1)[C@@H]2CO`, the inhibition was 109% (active).

In the case of `C[C@H](CO)N1C[C@H](C)[C@H](CN(C)Cc2ccc(C(F)(F)F)cc2)OCCCC[C@H](C)Oc2ccc(NS(=O)(=O)c3ccc(Cl)cc3)cc2C1=O`, the inhibition is 91.8% (inactive).

Take `C[C@@H]1CN([C@H](C)CO)C(=O)c2cc(NS(=O)(=O)c3cccs3)ccc2O[C@@H](C)CCCCO[C@H]1CN(C)Cc1ccc(C(F)(F)F)cc1`: the inhibition is 101% (active).

Turning to `C[C@H](O)C#Cc1ccc([C@@H]2[C@H]3CN(S(=O)(=O)c4ccccc4)CCCCN3[C@H]2CO)cc1`, the inhibition is 32.8% (inactive).

In the case of `C[C@@H]1CN([C@@H](C)CO)S(=O)(=O)c2ccc(C#Cc3ccccc3)cc2O[C@@H]1CN(C)C(=O)Nc1ccccc1`, the inhibition was 103% (active).

For `Cc1ccccc1-c1ccc([C@H]2[C@H]3CN(S(=O)(=O)c4ccc(F)cc4)CCCCN3[C@H]2CO)cc1`, the inhibition is 97.2% (active).

In the case of `COc1cccc(S(=O)(=O)N2C[C@@H](O)COC[C@@H]3O[C@H](CC(=O)Nc4ccccc4)CC[C@H]32)c1`, the inhibition was 62.3% (inactive).

As for `COc1ccc(C#Cc2ccc([C@@H]3[C@@H](CO)N4CCCCN(C(=O)c5ccncc5)C[C@@H]34)cc2)cc1`, the inhibition was 80.6% (inactive).

As for `O=S(=O)(Cc1ccccc1)N1CCCCN2[C@@H](CO)[C@H](c3ccc(-c4ccccc4)cc3)[C@@H]2C1`, the inhibition is 97.9% (active).

Consider `COCC(=O)N1CC[C@@H]2[C@@H](CO)Nc3ccc(-c4cccc(C#N)c4)cc3[C@@H]21`, for which the inhibition is 111% (active).

As to `C[C@@H]1CCCCO[C@@H](CN(C)Cc2ccccc2)[C@H](C)CN([C@H](C)CO)C(=O)c2cc(NC(=O)Nc3cccc4ccccc34)ccc2O1`, the inhibition is 96.4% (active).

As to `C[C@H](CO)N1C[C@H](C)[C@H](CN(C)S(=O)(=O)c2cccc(F)c2)Oc2ncc(/C=C/c3ccccc3)cc2C1=O`, the inhibition was 102% (active).

As for `CCC(=O)N1CC[C@@H]2[C@@H](CO)N(C)c3ccc(-c4ccc(F)cc4)cc3[C@@H]21`, the inhibition was 102% (active).

As for `O=C(Nc1ccc(-c2ccccc2)cc1)[C@H]1[C@H](CO)[C@H]2Cn3c(cccc3=O)[C@H]2N1CC1CC1`, the inhibition is 101% (active).

Turning to `OC[C@H]1[C@H](c2ccc(-c3cccc(F)c3)cc2)[C@@H]2CN(Cc3cncnc3)CCCCN12`, the inhibition was 82.2% (inactive).

Regarding `COCC#Cc1ccc([C@@H]2[C@H](CO)N3CCCCN(C(=O)CN(C)C)C[C@@H]23)cc1`, the inhibition was 57.7% (inactive).

Turning to `OC[C@@H]1[C@H](c2ccc(C#CC3CC3)cc2)[C@@H]2CN(CCC(F)(F)F)CCCCN12`, the inhibition is 105% (active).

Turning to `C[C@@H]1CCCCO[C@H](CN(C)C(=O)NC2CCCCC2)[C@H](C)CN([C@H](C)CO)C(=O)c2cc(NC(=O)Nc3ccc(F)cc3)ccc2O1`, the inhibition was 97.3% (active).

On to `O=C(Nc1ccccc1F)N1CCCCN2[C@H](CO)[C@@H](c3ccc(-c4cccnc4)cc3)[C@H]2C1`, for which the inhibition was 61.1% (inactive).

Consider `CC(C)NC(=O)N(C)C[C@H]1OCc2cn(nn2)CCCC(=O)N([C@@H](C)CO)C[C@H]1C`, for which the inhibition is 2.94% (inactive).

As for `C[C@@H]1CCCCO[C@@H](CN(C)S(=O)(=O)c2ccc(Cl)cc2)[C@H](C)CN([C@@H](C)CO)C(=O)c2cc(NC(=O)Cc3ccccc3)ccc2O1`, the inhibition is 108% (active).

Take `CS(=O)(=O)N1[C@@H](C#N)[C@H](c2ccc(C#CC3CCCCC3)cc2)[C@@H]1CO`: the inhibition is 103% (active).

For the compound `C[C@H](CO)N1C[C@H](C)[C@H](CN(C)C(=O)C2CCCCC2)Oc2ncc(C#Cc3cccc(F)c3)cc2C1=O`, the inhibition is 102% (active).

On to `COc1ccccc1-c1ccc2c(c1)O[C@H](CN(C)S(=O)(=O)c1ccc(C)cc1)[C@@H](C)CN([C@H](C)CO)S2(=O)=O`, for which the inhibition was 93.9% (inactive).

As for `C[C@@H]1CN([C@@H](C)CO)C(=O)c2cc(C#CC3CCCCC3)cnc2O[C@H]1CN(C)S(=O)(=O)c1ccccc1`, the inhibition is 107% (active).

In the case of `CN1C(=O)c2cc(NC(=O)Nc3ccccc3F)ccc2OC[C@H]2O[C@H](CC(=O)NCc3ccc(-c4ccccc4)cc3)CC[C@H]21`, the inhibition is 108% (active).

With `C[C@@H]1CN([C@H](C)CO)C(=O)c2cc(C#CC3CCCCC3)cnc2O[C@@H]1CN(C)C(=O)NC1CCCC1`, the inhibition was 103% (active).

For `COc1ccc(S(=O)(=O)Nc2ccc3c(c2)C(=O)N([C@H](C)CO)C[C@@H](C)[C@@H](CN(C)CC2CCCCC2)OCCCC[C@@H](C)O3)cc1`, the inhibition was 91.5% (inactive).

As to `COc1cccc(S(=O)(=O)N2CCCCN3[C@H](CO)[C@H](c4ccc(C#CC5CC5)cc4)[C@H]3C2)c1`, the inhibition is 105% (active).

Regarding `C[C@H]1CN([C@@H](C)CO)S(=O)(=O)c2ccc(C#CCN(C)C)cc2O[C@@H]1CN(C)Cc1ccc(F)cc1`, the inhibition is 109% (active).

In the case of `OC[C@@H]1[C@H](c2ccc(C#Cc3ccccc3)cc2)[C@@H]2CN(Cc3cncnc3)CCCCN12`, the inhibition is 104% (active).

As to `C[C@@H]1CN([C@H](C)CO)S(=O)(=O)c2ccc(C#CCC3CCCC3)cc2O[C@H]1CN(C)C(=O)CC1CC1`, the inhibition was 97.4% (active).

Take `Cc1noc(C)c1S(=O)(=O)N(C)C[C@H]1Oc2ccc(N(C)C)cc2CC(=O)N([C@H](C)CO)C[C@@H]1C`: the inhibition was -37.8% (inactive).

As to `O=C(c1cnccn1)N1CC[C@@H]2[C@H](CO)Nc3ccc(-c4cccc(F)c4)cc3[C@@H]21`, the inhibition is 109% (active).

As for `O=C(C[C@H]1CC[C@@H]2[C@H](COC[C@H](O)CN2Cc2ccc(Oc3ccccc3)cc2)O1)N1CCN(c2ccccc2)CC1`, the inhibition was 101% (active).

In the case of `C[C@H](CO)N1C[C@H](C)[C@@H](CN(C)Cc2ccncc2)Oc2cc(Br)ccc2S1(=O)=O`, the inhibition is 95.7% (active).

For the compound `C[C@@H]1CCCCO[C@@H](CN(C)Cc2ccc(Cl)c(Cl)c2)[C@H](C)CN([C@H](C)CO)C(=O)c2cc(NC(=O)Nc3ccc(F)cc3)ccc2O1`, the inhibition was 88.5% (inactive).

`COCC(=O)N1[C@H](CO)[C@@H](c2ccc(C#Cc3ccccc3F)cc2)[C@@H]1C#N`: the inhibition was 107% (active).

For the compound `CCC(=O)N(C)C[C@@H]1Oc2cc(C#CCN(C)C)ccc2S(=O)(=O)N([C@H](C)CO)C[C@H]1C`, the inhibition was 98.5% (active).
